This passage reports Percent Effect results from ChEMBL document CHEMBL3988442, “University of Dundee, Small-Polar-MMV Screening Library” (2021).

This assay deals with AMP-activated protein kinase, AMPK (Homo sapiens) (UniProt P54646+O43741+P54619+Q9UGJ0+Q9Y478+Q13131+Q9UGI9). Kind of assay: AMP-dependent Kinase enzyme assay. An in vitro enzyme assay that detects ADP turnover that is directly proportional to AMPK activity. This uses naive AMPK that is activated during the assay with MK-8722. It is filed as functional. Also on record: scale not given: direction of the effect not stated beside the values. The settings on record: 30 µM.
As for `C=C(C)CN(CC)C(=O)Nc1ccccc1CN(C)C(C)=O`, the Percent Effect is -1.91%.
The value for `COc1ccc(F)c(-c2cc(C(=O)NC3CC3)ccn2)c1` was -7.5%; that for `CN(C)C(CNC(=O)c1[nH]nc(C2CC2)c1Br)C1CC1` (stereo not given) was -3.39%; that for `Cc1nc(CN(C)c2nccc(C(F)(F)F)n2)cs1` was 5.48%.
The value for `Cc1cnc(CCNC(=O)NCCc2ccc(O)cc2)s1` was 38.4%.
As for `CCn1c(C2CCNCC2)nn(CCn2cncn2)c1=O`, the figure is 3.82%.
Turning to `CCCn1cc(NC(=O)c2cccc(CN3CC[C@H](O)C3)c2)nn1`, the Percent Effect was -5.04%.
The value for `COc1cccc(S(=O)(=O)N2CCN(C)[C@@H]3CS(=O)(=O)C[C@@H]32)c1` was 1.52%; that for `CN(Cc1ccccc1CNC(=O)C1CNC(=O)N1)C1CCCCC1` (stereo not given) was -6.64%; that for `Cc1nc(CN(C)Cc2csc(-c3cccs3)n2)co1` was 10.3%.
The value for `CCOc1ccccc1CN(C)C(=O)CN1C(=O)OC[C@@H]1C(C)C` was 5.19%; that for `CCc1noc(C(C)Sc2nnc(C3CC3)n2CC(N)=O)n1` (stereo not given) was -8.4%.
As for `O=C(N1CC(c2cccnc2)C1)C1(c2ccc(F)cc2)CCOCC1`, the figure is 0.43%; as for `N#Cc1ccc(SCCC(=O)NC(N)=O)cc1`, -6.73%; as for `Cn1cccc1CN(C(=O)Cc1cccs1)C1CC1`, -4.04%.
On to `CC(Cn1ccnc1)NC(=O)NCCN1CCCCCC1=O` (stereo not given), for which the Percent Effect was determined as 0.204%.
As for `CN(Cc1ccc([S+](C)[O-])cc1)c1cncc(Br)c1` (stereo not given), the Percent Effect turned out to be 13.9%.
Turning to `CC(Oc1ccc2c(c1)OCO2)C(=O)N1CCC(c2ncc[nH]2)CC1` (stereo not given), the Percent Effect came out at 4.41%.
On to `O=C(NCCCc1nnc2ccccn12)c1ccccc1C1CCNC1` (stereo not given), for which the Percent Effect was 1.24%.
For the molecule `CN(CC1(CO)CCC1)c1nc2c(c(=O)[nH]1)Cc1ccccc1OC2`, the Percent Effect was 1.42%.
